Measurements: PubChem BioAssay AID1159580 (chemical genetic matrix, 2015)
“And” between values parts separate entries of the source, which are not always exact repeats. Equal entries are not always repeated. Among all 5,500 compounds or so, about 2,000 (36%) were called active. Roughly 18% stayed inconclusive and do not appear here. Rule as the data show it: active = normalized growth mostly below about 0.91 (no sharp cut-off); inconclusive = no clear call, values can overlap the other calls; inactive = mostly above about 0.92. This is one part of the list.

Experiment: chemical genetic growth profiling, strain panel (AID 1159580);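 also: tested at 20 µM; growth read once vehicle control cultures reached saturation at 30 °C; 1 = growth at the plate median or of vehicle wells; lower values mean less growth of the strain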
Details: S. cerevisiae deletion strains, growth OD

Measured: normalized growth

CC[C@@H]1[C@@H](O)N2C3C[C@H]1C1C(O)[C@]4(C[C@@H]12)c1ccccc1N(C)[C@@H]34 (some centres not stated)
inactive: locus YAL013W, strain DEP1, active compounds read low 0.992 | locus YAL021C, strain ccr4, active compounds read low 1.01 | locus YAL026C, strain drs2, active compounds read low 1.04 | locus YAL030W, strain snc1, active compounds read low 1.05 | locus YBL061C, strain skt5, active compounds read low 1.04 | locus YBR009C, strain hhf1, active compounds read low 1.02 | locus YBR021W, strain FUR4, active compounds read low 0.989 | locus YBR023C, strain chs3, active compounds read low 1.05 | locus YBR171W, strain sec66, active compounds read low 1.07 | locus YBR229C, strain ROT2, active compounds read low 0.991 | locus YBR231C, strain swc5, active compounds read low 0.999 | locus YBR279W, strain paf1, active compounds read low 1.04 | locus YCL011C, strain gbp2, active compounds read low 1.02 | locus YCL016C, strain dcc1, active compounds read low 1.02 | locus YCL029C, strain bik1, active compounds read low 0.956 | locus YCL061C, strain MRC1, active compounds read low 1.04 | locus YCL069W, strain vba3, active compounds read low 1.04 | locus YCR088W, strain abp1, active compounds read low 1.04 | locus YDL005C, strain med2, active compounds read low 1.05 | locus YDL035C, strain GPR1, active compounds read low 1.01 | locus YDL040C, strain nat1, active compounds read low 1.03 | locus YDL074C, strain BRE1, active compounds read low 0.972 | locus YDL101C, strain DUN1, active compounds read low 0.984 | locus YDL134C, strain PPH21, active compounds read low 0.986 | locus YDL185W, strain tfp1, active compounds read low 0.963 | locus YDL192W, strain arf1, active compounds read low 0.984 | locus YDR001C, strain nth1, active compounds read low 1.02 | locus YDR069C, strain doa4, active compounds read low 1.04 | locus YDR101C, strain arx1, active compounds read low 0.981 | locus YDR137W, strain rgp1, active compounds read low 1.04 | locus YDR150W, strain NUM1, active compounds read low 1 | locus YDR159W, strain sac3, active compounds read low 0.974 | locus YDR162C, strain NBP2, active compounds read low 0.998 | locus YDR195W, strain ref2 1.03 | locus YDR297W, strain sur2, active compounds read low 1.03 | locus YDR318W, strain mcm21, active compounds read low 0.972 | locus YDR334W, strain swr1, active compounds read low 1.03 | locus YDR335W, strain msn5, active compounds read low 1.03 | locus YDR388W, active compounds read low 0.978 | locus YDR392W, strain spt3, active compounds read low 0.93 | locus YDR502C, strain sam2, active compounds read low 1 | locus YEL003W, strain gim4, active compounds read low 1.03 | locus YEL037C, strain rad23, active compounds read low 1.02 | locus YEL061C, strain CIN8 (second series), active compounds read low 1.04 | locus YEL061C, strain CIN8, active compounds read low 0.995 | locus YER015W, strain faa2, active compounds read low 1.02 | locus YER016W, strain bim1, active compounds read low 1.01 | locus YER110C, active compounds read low 0.977 | locus YER111C, strain swi4, active compounds read low 1.06 | locus YER155C, strain BEM2 (second series), active compounds read low 0.983 | locus YER155C, strain BEM2, active compounds read low 0.991 | locus YER167W, strain BCK2, active compounds read low 0.989 | locus YFR010W, strain ubp6, active compounds read low 1.02 | locus YGL078C, strain dbp3, active compounds read low 0.978 | locus YGL086W, strain mad1, active compounds read low 0.992 | locus YGL167C, strain pmr1, active compounds read low 1.03 | locus YGL173C, strain kem1, active compounds read low 1.02 | locus YGL227W, strain vid30, active compounds read low 1.05 | locus YGL240W, strain doc1, active compounds read low 0.979 | locus YGL248W, strain PDE1, active compounds read low 0.991 | locus YGL253W, strain hxk2, active compounds read low 1.04 | locus YGR078C, strain PAC10, active compounds read low 0.984 | locus YGR135W, strain pre9, active compounds read low 0.96 | locus YGR229C, strain SMI1, active compounds read low 1 | locus YGR252W, strain gcn5, active compounds read low 1 | locus YHR013C, strain ard1, active compounds read low 1.03 | locus YHR027C, strain rpn1, active compounds read low 1.02 | locus YHR030C, strain SLT2, active compounds read low 0.993 and 0.984 | locus YHR079C, strain IRE1 (second series), active compounds read low 0.965 | locus YHR079C, strain IRE1, active compounds read low 0.981 | locus YHR094C, strain hxt1, active compounds read low 0.983 | locus YHR129C, strain ARP1, active compounds read low 0.982 | locus YHR142W, strain chs7, active compounds read low 1.1 | locus YHR200W, strain rpn10, active compounds read low 0.981 | locus YIL066C, strain RNR3, active compounds read low 0.993 | locus YIL073C, strain SPO22, active compounds read low 0.997 | locus YIL125W, strain kgd1, active compounds read low 0.981 | locus YIR030C, strain dcg1, active compounds read low 0.984 | locus YJL092W, strain hpr5, active compounds read low 1.04 | locus YJL095W, strain BCK1 (second series), active compounds read low 1.01 | locus YJL095W, strain BCK1, active compounds read low 0.966 and 1.01 | locus YJL115W, strain asf1, active compounds read low 1.07 | locus YJL129C, strain trk1, active compounds read low 1.06 | locus YJL134W, strain LCB3, active compounds read low 0.993 | locus YJL154C, strain vps35, active compounds read low 1.03 | locus YJL164C, strain tpk1, active compounds read low 1.04 | locus YJL166W, strain qcr8, active compounds read low 1.04 | locus YJL168C, strain set2, active compounds read low 0.97 | locus YJL187C, strain SWE1 (second series), active compounds read low 0.979 | locus YJL187C, strain SWE1, active compounds read low 1.02 | locus YJR043C, strain POL32, active compounds read low 0.973 | locus YJR066W, strain TOR1, active compounds read low 0.926
